Screens (PubChem BioAssay)
Sampled rows, rich in hits. Any-hit rate of the full collection: about 19%.
ELG1 DNA repair – inhibitors of ELG1-dependent DNA repair in HEK293T cells. Potency, µM (top dose mostly 46.1 µM), for the others: at the top dose activity change, negative = inhibition, hits mostly inhibitors. actives 2.3% (n = 330,000). HEK293T ELG1-luciferase reporter, luminescence, 16 h; DNA damage induced by 5-fluorouridine; further: potency means the concentration at half of the fitted maximal effect; nearly all actives have a fitted effect of over 55% in size
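HEK293T cells expressing luciferase-tagged ELG1 (2,000/well) received 5-Fluorouridine plus compound or DMSO for 16 hr at 37 °C. Luciferase was read by ONE-Glo luminescence after 30 min at room temperature.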
HT1080NT lethal – kills 2HG-producing HT-1080-NT fibrosarcoma cells. Potency, µM (titrated, usually from 46.1 µM), without a hit: top-dose activity, negative = less viability, actives largely listed as cytotoxic. HT-1080-NT fibrosarcoma viability, CellTiter-Glo ATP luminescence, 48 h. actives 1.6% (n = 360,000);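 further: NT is the 2HG producing partner of a matched IDH1 knockdown line; potency means the concentration at half of the fitted maximal effect; 0% = DMSO-treated cells and -100% = media-only wells without cells; nearly all actives have a fitted effect of over 55% in size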
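750 cells/well, RPMI + 5% FBS; 2 h settle, compound pin-transfer, 48 h at 37 degrees C. CellTiter-Glo 10 min RT, luminescence. Normalized to DMSO and media-only wells.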
HT1080 IDH1KD tx – kills HT-1080 cells with IDH1 knockdown. HT-1080 IDH1 knockdown viability, ATP luminescence, 48 h. Potency, µM (series often up to 46.1 µM), inactives show top-dose activity, negative = toxicity, usual class: cytotoxic. actives 2% (n = 360,000). AID 686971;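 further: potency means the concentration at half of the fitted maximal effect; 0% = DMSO wells and -100% = cell-free medium wells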
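Using the IDH1-knockdown HT-1080 line run in the same batch and compound series as the NT line, viability after 48 h at 37 °C was determined by CellTiter-Glo luminescence and expressed as % activity.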
IL1B secr inh – blocks inflammasome-driven IL-1 beta release; THP-1 LPS/ATP IL-1B secretion, AlphaLISA, 16 h; hits give low values; activity change, % at 57.5 µM; actives 4.7% (n = 360,000); AID 743279; in the data active means activity change below about -50%; inconclusive means mostly about -30% to -49%
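THP-1 cells pretreated 1 hr with compounds (up to 57.5 uM final), then stimulated with LPS (250 ng/mL final) plus ATP (1.25 mM final); secreted IL-1B measured by AlphaLISA after 16 hr, decreased signal indicating inhibition.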
DT40 TDP1 CPT – growth inhibition of DT40 Tdp1-/-;hTDP1 cells with camptothecin (screen for TDP1 inhibitors); Potency, µM (doses to about 46.2 µM), inactives show at the top dose activity change, negative = growth inhibition, most hits filed as inhibitors; actives 12% (n = 420,000); AID 686979; chicken DT40 Tdp1-/-;hTDP1 cells + 20 nM CPT, ATP luminescence, 48 h; further: potency means the concentration at half of the fitted maximal effect; nearly all actives have a fitted effect of over 55% in size
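Chicken DT40 Tdp1-/- cells stably complemented with human TDP1 were seeded at 400 cells/well in medium containing 20 nM camptothecin, exposed to pin-transferred compounds, and grown at 37 °C for at least 48 hr. Viability was read as ATP luminescence.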
TDP1 cell noCPT – qHTS for Inhibitors of human tyrosyl-DNA phosphodiesterase 1 (TDP1): qHTS in cells in absence of CPT; DT40 Tdp1-/- hTDP1 cells, no CPT, ATP luminescence, 48 h; Potency, µM (series often up to 46.2 µM), inactives show at the highest dose activity change, negative = growth inhibition, hits mostly inhibitors; actives 15% (n = 420,000); AID 686978, 2013; further: potency means the concentration at half of the fitted maximal effect; nearly all actives have a fitted effect of over 55% in size
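Stably hTDP1-transfected Tdp1-null chicken DT40 cells were treated with library compounds minus camptothecin and grown for at least 48 hr at 37 °C, after which cellular ATP was quantified by luminescence.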
* hit, by the source's call; ? = inconclusive; / = not tested or not shown. Unless noted, the call rests on the fitted dose curve; in most records, active means well fitted curve in the direction sought with a large enough effect; inconclusive means small, poorly fitted or top-dose-only effect, or another doubt; inactive means no such curve, though single readings can be large; an effect the other way counts as inactive or inconclusive. Unless noted, on the % scale 0 is the no-effect control and ±100 the full control effect.

SMILES | ELG1 DNA repair | HT1080NT lethal | HT1080 IDH1KD tx | IL1B secr inh | DT40 TDP1 CPT | TDP1 cell noCPT
O=C(c1ccco1)N1CCC2(CCN(Cc3ccccc3)CC2)CC1 | / | / | / | / | 22% | -12%
O=C(CCS(=O)(=O)c1cccc2nsnc12)Nc1ccc(F)cc1 | / | / | / | / | -10% | ?
COc1ccc(OC)c(CCNC(=O)c2cnn(-c3ccccc3)c2C2CCN(C(=O)OC(C)(C)C)CC2)c1 | / | / | / | / | 13µM* | 23µM*
COc1ccc(S[C@@H](CCN2CC[C@H](C)CCC2=O)c2ccccc2)cc1 | -14% | -24% | -9% | ? | 10µM* | 15µM*
CCc1c(C)nc2cc(-c3ccc(OC)c(OC)c3)nn2c1NCC1CC1 | 15µM* | -10% | -15% | -94* | 13µM* | 16µM*
Cc1onc(-c2ccccc2)c1C(=O)N1CCCC(C)(C(=O)NS(=O)(=O)C2CC2)C1 (centres undefined) | / | 4% | 23% | 10 | ? | ?
CCOc1ccccc1CNC(=O)c1cnc2sc(N3CCCC3)nn2c1=O | / | / | / | / | 15µM* | 16µM*
O=c1ccn([C@@H]2O[C@H](CNCc3cccn3-c3nccs3)[C@@H](O)[C@H]2O)c(=O)[nH]1 | / | 16% | 17% | 0 | 1% | -1%
COc1ccc(/C=N\NC(=O)C2C(=O)NCC2c2ccccc2)cc1O (centres undefined) | -5% | 11% | 12% | 0 | 7.3µM* | 16µM*
Cc1nccn1CCOc1ccccc1Cl | 5% | -11% | -6% | 10 | 2% | -4%
COc1ccc2cc(C(=O)C3CCCN(C(=O)c4cncs4)C3)ccc2c1 (centres undefined) | -1% | -1% | -10% | -18 | 18µM* | 12µM*
COC(=O)Cn1c(C2CC(=O)N(c3c(C)cccc3C)C2)nc2ccccc21 (centres undefined) | / | / | / | / | 0% | -19%
CCOC(=O)C1CCCN(C(=O)c2nn(-c3ccc(C)cc3)c(=O)n(C)c2=O)C1 (centres undefined) | / | / | / | / | -15% | -5%
Cc1ccc2nc(NC(=O)CSc3cc(C)[nH]c(=O)n3)sc2c1 | / | / | / | / | 8% | -1%
CCOC(=O)C1=C(C)NC(=O)NC1c1cn(-c2ccccc2)nc1-c1ccc(OC(C)C)cc1 (centres undefined) | / | / | / | / | ? | 16µM*
CCc1cccc2c1NC(=O)C2(O)N1CCCC(C)C1 (centres undefined) | 22% | -3% | -1% | 9 | 13% | -18%
CC(=O)Nc1cc(-c2cccc(C(=O)NCCN(C)C)c2)cn2c(-c3ccc(F)c(Cl)c3)cnc12 | / | 16µM* | 21µM* | -11 | 2.1µM* | 1.5µM*
COc1cc2c(cc1OC)C(c1ccco1)CC(=O)N2 (centres undefined) | ? | 0% | -3% | 6 | -6% | 8%
CC(=O)N[C@@H](CC(=O)N[C@@H](CCC(=O)O)C(=O)O)C(=O)O | / | / | / | / | -8% | -7%
CC(=O)c1cccc(NC(=O)C(CC(C)C)NS(=O)(=O)c2ccc3c(c2)CCN3C(C)=O)c1 (centres undefined) | / | / | / | / | -7% | -8%
C=C(C)COc1ccc(-c2n[nH]c(C)c2-c2ccc(OC)cc2)c(O)c1 | -41% | 21µM* | 18µM* | -51* | ? | ?
COc1ccc(CCNC(=O)c2ccc3c(c2)S(=O)(=O)N=C2CCCCCN23)cc1OC | / | 3% | 5% | 11 | 2% | -5%
CCOc1ccc(C(=O)Nc2ccc(-c3nc4ccccc4s3)c(C)c2)cc1OCC | / | / | / | / | 6% | 0%
COc1cc2nc(NC(=O)c3ccc(S(=O)(=O)N4CCc5ccccc54)cc3)sc2cc1OC | / | / | / | / | 21µM* | 15µM*
CC1CCC(NC(=O)CCn2ccc3cc(S(=O)(=O)N4CCCC4)ccc32)CC1 (centres undefined) | -4% | -9% | -1% | 0 | -22% | -16%
